59 molecules from PubChem BioAssay AID485344 (National Center for Advancing Translational Sciences (NCATS), 2010) can be followed below.

In all, about 340,000 compounds went through this assay and about 6,900 (2%) were called active. The full list was thinned out, with actives kept by preference. Unmarked numbers belong to inactive results. No stated cut-off is given here; in the data, active means inhibition above about 30%; inactive means below that, where a call was filed.

Chain of D(2) dopamine receptor (Homo sapiens) (P14416 whole entry, looked up): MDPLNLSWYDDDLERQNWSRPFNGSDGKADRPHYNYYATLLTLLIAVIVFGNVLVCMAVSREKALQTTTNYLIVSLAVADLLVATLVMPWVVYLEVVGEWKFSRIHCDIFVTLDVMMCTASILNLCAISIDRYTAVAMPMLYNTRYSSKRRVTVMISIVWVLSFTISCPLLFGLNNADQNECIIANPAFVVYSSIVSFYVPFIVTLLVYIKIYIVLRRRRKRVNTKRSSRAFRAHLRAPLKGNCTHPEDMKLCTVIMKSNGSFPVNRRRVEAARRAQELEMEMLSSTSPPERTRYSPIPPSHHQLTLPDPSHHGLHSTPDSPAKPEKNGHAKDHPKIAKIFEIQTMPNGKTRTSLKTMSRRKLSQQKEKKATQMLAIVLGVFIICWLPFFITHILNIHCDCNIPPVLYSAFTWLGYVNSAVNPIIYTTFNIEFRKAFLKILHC

This assay concerns the target D(2) dopamine receptor (Homo sapiens) (UniProt P14416). Nature of the assay: HTS Assay for Allosteric Antagonists of the Human D2 Dopamine Receptor: Primary Screen for Antagonists. Further: 0% is about no effect. The conditions noted are these: HEK293 TREx D2 cells, calcium flux, dopamine EC80; at 10 µM; hits give high values. The gist of the method: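 Antagonism is scored as inhibition of an EC80 dopamine-evoked calcium signal in a force-coupled, tetracycline-inducible HEK293 T-REx D2 line, with compound present 180 s before agonist.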
Background: A change in cytosolic calcium serves as a functional read-out for many receptors and channels.
For the molecule `Cc1ccccc1N1CCN(CCCN2C(=O)C3CCCCN3C2=O)CC1` (centres undefined), the inhibition was -27.4%.
Take `CCN(CC)CCNC(=O)c1cc(S(C)(=O)=O)ccc1OC`: the inhibition was 99% (active).
The figure for `COc1ccc(NC(=S)N2CCC(NC(=O)c3cccc(F)c3)CC2)cc1` is -6.43%.
Next, `COCCNc1nc(N)c([N+](=O)[O-])c(N2CCCCCC2)n1`: -9.71%.
Take `CCN(C(=O)CSc1nc(N)cc(=O)[nH]1)C1CCS(=O)(=O)C1` (centres undefined): the inhibition was 10.5%.
In the case of `O=S(=O)(c1ccccc1)N(CC(O)CN1CCCCC1)c1ccccc1` (centres undefined), the inhibition was -13.9%.
For `CCOC(=O)N1CCN(C(=O)c2cc3c(-c4ccc(Cl)cc4)nn(C)c3s2)CC1`, the inhibition was 5.45%.
Regarding `CC(C)OC(=O)CN1C(=O)C(=O)c2ccccc21`, the inhibition is 2.86%.
Turning to `COc1ccc(N(CCC(=O)NCCc2ccccc2)S(=O)(=O)c2ccc(C)cc2C)cc1`, the inhibition is -18.2%.
As to `CC(C)C(=O)Nc1cccc(NC(=O)c2ccc([N+](=O)[O-])cc2Cl)c1`, the inhibition was 39.3% (active).
With `CCOC(=O)N1CCC(NC(=O)COc2cc(=O)n(C)c3ccccc23)CC1`, the inhibition was 7.2%.
On to `O=C(NNC(=O)c1ccc(-n2cncn2)c([N+](=O)[O-])c1)c1ccccc1`, for which the inhibition was 1.81%.
Consider `NC(=O)c1ccsc1NC(=O)COC(=O)COc1ccc(C=O)cc1`, for which the inhibition is 0.0079%.
`COc1cc(OC)cc(-c2c(-c3ccc(F)cc3)c3cc(-c4ccc5cc[nH]c5c4)ccc3n2C)c1`: the inhibition is 3.65%.
As to `COc1cccc(CNC(=O)Cc2csc(Nc3nc(=S)[nH]c4ccccc34)n2)c1`, the inhibition was -15.6%.
Next, `CCCN(CC(=O)Nc1ccccc1C)C(=O)c1ccc2[nH]c3c(c2c1)CC(C)CC3` (centres undefined): -19.6%.
Turning to `COc1ccccc1C(CNC(=O)c1cccc(S(=O)(=O)Nc2ccc(F)cc2)c1)N(C)C` (centres undefined), the inhibition was -19.6%.
The figure for `CC(C)CCN1CCN(Cc2cn[nH]c2C2CCCCC2)CC1CCO` (centres undefined) is 56.2% (active).
Regarding `O=C(CSc1ccccc1)Nc1cccc(S(=O)(=O)N2CCCCC2)c1`, the inhibition was 0.706%.
With `O=C(Nc1ccccc1N1CCOCC1)c1ccncc1`, the inhibition is -22.1%.
With `COc1ccc(CNC(=O)C(C)NCc2ccccc2Cl)cc1` (centres undefined), the inhibition was 2.26%.
With `CCn1c(C)nc2c1C(=O)c1ccccc1C2=O`, the inhibition is 34.8% (active).
Regarding `OCC1(Cc2ccccc2)CCN(Cc2cc3ccccc3o2)CC1`, the inhibition is 94.6% (active).
Turning to `COc1ccc(CNC(=O)CN2C(=O)NC3(CCCc4sccc43)C2=O)cc1` (centres undefined), the inhibition was 2.45%.
Next, `N=C1C(c2nc3ccccc3s2)=C(O)CN1NC(=O)c1ccc([N+](=O)[O-])cc1`: 42.3% (active).
Regarding `Cc1cccc(NC(=O)N2CCCCCC2)c1C`, the inhibition is 9.43%.
Regarding `Cc1ccc(C(=O)OCC(=O)Nc2ccc(Cl)cn2)cc1S(=O)(=O)N1CCOCC1`, the inhibition was -15.2%.
Regarding `CN1C(C(=O)NCc2ccco2)CC2Cn3c(nc4ccccc43)C21` (centres undefined), the inhibition was 12.7%.
As to `Cc1cc(C)nc(NC(=O)c2cccc([N+](=O)[O-])c2)c1`, the inhibition is 14.3%.
For the molecule `CN(Cc1ccccc1Cl)C(=O)C1CCC(=O)N(CCc2cccc(F)c2)C1` (centres undefined), the inhibition was -0.289%.
`COc1ccc(CCC(C)N2CCc3ccccc3C2)cc1` (centres undefined): the inhibition was 55% (active).
`Cc1ccc(NC(=O)c2cccc(S(=O)(=O)N3CCCc4ccccc43)c2)nc1`: the inhibition was 7.09%.
Turning to `COc1cc(CN2CCCN(C)CC2)c([N+](=O)[O-])cc1OC`, the inhibition was 24.2%.
Take `CC(=O)NC1CC2CCCC(C1)N2CC(=O)Nc1ccccc1` (centres undefined): the inhibition is 14.7%.
As to `N#Cc1ccc(OCC(=O)NC(=O)NC2CCS(=O)(=O)C2)cc1` (centres undefined), the inhibition is 39.2% (active).
As to `COc1cccc(OCCCN2CCCCCC2)c1`, the inhibition was -12.6%.
For the molecule `CC(=O)N1CCc2c(sc(NC(=O)CCS(=O)(=O)c3ccc(C)cc3)c2C(N)=O)C1`, the inhibition is -1.82%.
Consider `CC1CCC(NC(=O)CNC(=O)c2ccc3ccccc3c2)CC1` (centres undefined), for which the inhibition was -11%.
With `CCN(CC(=O)Nc1ccc(S(=O)(=O)N2CCCC2)cc1)CC(=O)Nc1cccc(OC)c1`, the inhibition is -1.82%.
As to `Cc1ccc(F)cc1NC(=O)CSCc1c(C)noc1C`, the inhibition is 13.7%.
Next, `CCOC(=O)CNC(=O)CSc1nnc(-c2cccc(OC)c2)n1CC`: -19.1%; `Cc1ccc(NC(=O)CCC(=O)N2CCC(c3ccccc3)=N2)cc1S(=O)(=O)N1CCCCC1`: -6.66%.
`CC1CCCCC12NC(=O)N(CC(=O)Nc1ccc(S(=O)(=O)Nc3ncccn3)cc1)C2=O` (centres undefined): the inhibition is 14.7%.
The figure for `O=S(=O)(c1ccc(SCc2ccccc2)nc1)N1CCCCCC1` is -5.53%; for `CC1(C)CC(=O)C=C(c2ccc3ncccc3c2)C1` it is -2.57%; for `Nc1c(N(Cc2ccco2)C(=O)c2cccc(F)c2)c(=O)[nH]c(=O)n1Cc1ccccc1` it is 11.2%.
Turning to `Cc1ccc(-c2nc(CSCC(=O)NC3CCN(Cc4ccccc4)CC3)c(C)o2)cc1`, the inhibition is 47.3% (active).
The figure for `Cc1cc(S(=O)(=O)NC2CCCCC2)ccc1OCC(=O)NCc1cccnc1` is -3.46%; for `CN1CCN(CCCCOc2cccc3ccccc23)CC1` it is 15.6%; for `CC(=O)c1cnc(-c2ccccc2)s1` it is -11.4%.
Take `Cc1ccc(OCCNC(=O)CCNS(=O)(=O)c2ccc(Br)cc2)cc1`: the inhibition is 23.7%.
Take `CCOC(=O)c1ccc(NC(=O)C2CC(=O)N(c3ccc4c(c3)OCCO4)C2)cc1` (centres undefined): the inhibition was 6.09%.
`CCN(CCCCOC(=O)c1ccc(OC)c(OC)c1)C(C)Cc1ccc(OC)cc1` (centres undefined): the inhibition is 43.6% (active).
The figure for `Cc1ccc(N(C(=O)CC2NC(=O)NC2=O)C2(C(=O)NC3CCCC3)CCCCC2)cc1` (centres undefined) is -9.9%; for `O=C(Nc1ncc([N+](=O)[O-])s1)C1COc2ccccc2O1` (centres undefined) it is 5.74%; for `O=CN1CCN(C(=O)c2ccc(Br)o2)CC1` it is -1.93%.
Next, `O=C(CNC(=O)C1COc2ccccc2O1)N/N=C/c1cc(Br)c(O)c(Br)c1` (centres undefined): 7.94%.
In the case of `CCOC(=O)c1sc(NC(=O)C2CSC3(C)CCC(=O)N23)nc1C` (centres undefined), the inhibition was -25.8%.
Regarding `CN(C)CCNC(=O)Cc1ccc([N+](=O)[O-])cc1`, the inhibition was -7.39%.

A word on the inhibition: it is the relative decrease from the control value, in per cent.
